PubChem BioAssay (NCI)
This is part of a sample that, as a whole, favours compounds with a hit. Of some 83,000 tested, about 20% had one in any assay.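 Cell lines were cultured in 96-well plates, exposed to a single compound concentration, and assessed for percent growth 48 hours later.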 A number with no mark means an inactive call. Active and inactive are the calls of the source. The calls were made as follows: active = growth percent below 10; inactive = the rest.

Tests used:
Assay in all cases: NCI-60 one-dose screen, 48 h (100 = growth as untreated, 0 = no growth, -100 = all killed)
NCI-H322M lung = conditions: 10 µM unless noted
HOP-62 NSCLC = conditions: 10 µM unless noted
A549/ATCC NSCLC = conditions: 10 µM unless noted
K-562 leukemia = conditions: 10 µM unless noted
LOX IMVI melanoma = conditions: 10 µM unless noted
SK-MEL-28 melanoma = conditions: 10 µM unless noted
EKVX NSCLC = conditions: 10 µM unless noted
SN12C renal = conditions: 10 µM unless noted
CAKI-1 renal = conditions: 10 µM unless noted
SR leukemia = conditions: 10 µM
RPMI-8226 leukemia = conditions: 10 µM unless noted
OVCAR-4 ovarian = conditions: 10 µM unless noted
IGROV1 ovarian = conditions: 10 µM
HS 578T breast = conditions: 10 µM unless noted
BT-549 breast = conditions: 10 µM
NCI-H522 lung = conditions: 10 µM unless noted
SNB-19 CNS = conditions: 10 µM unless noted
CCRF-CEM leukemia = conditions: 10 µM unless noted

| Structure (SMILES) | growth (NCI-H322M lung) [%] | growth (HOP-62 NSCLC) | growth (A549/ATCC NSCLC) | growth (K-562 leukemia) [%] | growth (LOX IMVI melanoma) | growth (SK-MEL-28 melanoma) | growth (EKVX NSCLC) [%] | growth (SN12C renal) | growth (CAKI-1 renal) | growth (SR leukemia) | growth (RPMI-8226 leukemia) | growth (OVCAR-4 ovarian) [%] | growth (IGROV1 ovarian) [%] | growth (HS 578T breast) | growth (BT-549 breast) | growth (NCI-H522 lung) | growth (SNB-19 CNS) [%] | growth (CCRF-CEM leukemia) |
| --- | --- | --- | --- | --- | --- | --- | --- | --- | --- | --- | --- | --- | --- | --- | --- | --- | --- | --- |
| OC1(c2ccccc2F)c2ccccc2C2=NCCN21 (stereo not drawn) | 97.2 | 84.9% | 114% | 88.7 | 96.9% | 109% | 97.8 | 101% | 64.4% | 90.9% | 107% | 107 | 79.4 | 110% | 110% |  |  |  |
| C/C(=C\C(=O)O[C@H]1[C@@H]2[C@H](C)CC[C@H]2[C@]2(C)O[C@@]1(C1CCCCC1)C[C@H]2OC(=O)CO)c1ccccc1 | 84.5 | 55.1% | 40.8% | 23.2 |  | 64.6% | 48 | 7.85% (active) | -25% (active) |  | -28.7% (active) | 38.5 |  | -28.1% (active) | -6.37% (active) | 20.3% | 64.4 | 7.86% (active) |
| O=C(Nc1ccc(S(=O)(=O)F)cc1)Oc1ccccc1 | 94.8 | 93.3% | 97.2% | 100 | 95.1% | 99.2% |  | 104% | 105% |  |  | 97 | 99.1 |  |  |  | 97.6 | 88.1% |
| COP(=S)(OC)Oc1ccc(SC)c(C)c1 | 108 | 95.4% |  | 99.6 | 93.3% | 115% | 106 | 100% | 92.6% |  |  |  | 99.7 | 110% | 83.9% | 94.8% | 109 | 113% |
| O=C(O)C1[O][Sb][O]C1C(=O)O (stereo not drawn) | 101 | 109% | 103% | 89.1 | -57.9% (active) | 94% |  |  | 118% |  | 99.3% | 99.2 |  | 101% | 84.6% |  | 110 |  |
| CCOc1cc(C=C(C#N)C#N)cc(Br)c1O | 98.1 | 111% | 102% | 75.2 | 97.1% |  | 104 | 106% | 92.7% | 93.4% |  | 103 | 109 | 107% | 99.1% | 100% |  |  |
| OC1(c2ccc(Cl)cc2Cl)c2ccccc2C2=NCCN21 (stereo not drawn) | 98.6 | 78.7% | 103% | 81.1 | 90.7% | 111% | 97.9 | 92.4% | -21.8% (active) | 80.5% | 82.3% | 105 | 78.9 | 77.7% | 93.5% |  | 101 | 90.5% |
| C[C@]12CC[C@@H]3c4ccc(OC(=O)Cc5ccc(N(CCCl)CCCl)cc5)cc4CC[C@H]3[C@@H]1CC[C@@H]2OC(=O)Cc1ccc(N(CCCl)CCCl)cc1 | 100 | 110% |  | 106 | 108% | 117% | 110 | 92.3% | 101% | 106% | 123% | 111 |  | 120% |  | 134% | 107 | 136% |
| CCC(C)[C@H]1O[C@]2(C=C[C@@H]1C)C[C@@H]1C[C@@H](C/C=C(\C)[C@@H](OC3C[C@H](OC)C(O[C@H]4C[C@H](OC)[C@@H](O)[C@H](C)O4)[C@H](C)O3)[C@@H](C)/C=C/C=C3\CO[C@@H]4[C@H](O)C(C)=C[C@@H](C(=O)O1)[C@]34O)O2 (stereo partly drawn) | 25.7 | -6% (active) | 6.21% (active) |  | -93.1% (active) | -82.4% (active) | 14.6 | 1.84% (active) | 19.8% | -28.1% (active) |  |  | 13 | -13% (active) | -39.1% (active) | -28.8% (active) | 23.2 |  |
| C=CCc1ccc(OC(=O)Cc2ccccc2)c(OC)c1 | 98.3 | 93.2% | 104% |  | 93.6% | 106% |  | 99.5% | 95.2% |  | 106% | 102 | 99.8 | 114% | 106% | 90.4% | 110 | 101% |
